From PubChem BioAssay (NCI) come the findings set out here.

Some test systems named below: HCT-15 colon; HT29 colon; SNB-75 CNS; SNB-19 CNS; U251 CNS; PC-3 prostate; SK-MEL-5 melanoma; UACC-62 melanoma; LOX IMVI melanoma; SK-MEL-28 melanoma; SK-MEL-2 melanoma; EKVX NSCLC; SN12C renal; UO-31 renal; TK-10 renal; ACHN renal; CAKI-1 renal; A498 renal; CCRF-CEM leukemia; MOLT-4 leukemia.
Holding throughout (experiment): NCI-60 one-dose screen, 48 h (100 = growth as untreated, 0 = no growth, -100 = all killed)
Settings in all cases: 10 µM unless noted

Molecules are shown by their SMILES. This is part of a sample that, as a whole, favours compounds with a hit. Of some 83,000 tested, about 20% had one in any assay.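 Cells were grown in 96-well plates and exposed to the test compound at a single concentration for 48 hours; results are reported as percent growth, with values below 10 considered active.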 A number with no mark means an inactive call. Activity calls are given as the source filed them.

With `O=C(CSc1nc2ccccc2c(=O)n1-c1ccc(Cl)cc1)N/N=C/c1ccc(Oc2ccc(Cl)cc2)cc1`, the growth in the assay with HCT-15 colon is 10.4%; in the assay with HT29 colon it was 1.76% (active); with SNB-75 CNS, 57.9%; with SNB-19 CNS, 28.5%; in the assay on U251 CNS, -20.5% (active); in the assay on PC-3 prostate, 0.803% (active). Besides, the growth in the assay on SK-MEL-5 melanoma is 10.9%; with UACC-62 melanoma, 0.427% (active); with LOX IMVI melanoma, -56.3% (active); in the assay with SK-MEL-28 melanoma, 3.17% (active); in the assay on SK-MEL-2 melanoma it was 54.3%; with EKVX NSCLC, 40.8%. For the same compound, the growth with SN12C renal was 45.3%; in the assay on UO-31 renal, 93.1%; in the assay with TK-10 renal, 39.7%; with ACHN renal it was 63.5%; with CAKI-1 renal, 33%; in the assay with A498 renal, -42.3% (active). Moreover, the results for the growth with CCRF-CEM leukemia and in the assay on MOLT-4 leukemia were -2.67% (active) and -25.1% (active), respectively.
As for `CCCCCN1C(=O)/C(=c2\sc3n(c2=O)C2C(NN=3)N(CC)C(=O)N2CC)c2cccc(C)c21` (stereo not given), the growth with HCT-15 colon is 19.9%; with HT29 colon, 37.9%; in the assay on SNB-75 CNS, 20.5%; in the assay with SNB-19 CNS it was 53.1%; with U251 CNS, 61%; with PC-3 prostate, 40%. Besides, the growth in the assay with SK-MEL-5 melanoma was 45.5%; in the assay on UACC-62 melanoma, 35.4%; in the assay with LOX IMVI melanoma it was 37.9%; in the assay with SK-MEL-28 melanoma, 62.4%; in the assay with SK-MEL-2 melanoma it was 97.1%; with EKVX NSCLC, 56.2%. Also, the growth is 74.3% with SN12C renal; 62.7% in the assay on UO-31 renal; 96.5% with TK-10 renal; 43.9% in the assay on ACHN renal; 41.3% in the assay with CAKI-1 renal; 12% in the assay on A498 renal. Also, the growth in the assay on CCRF-CEM leukemia was 30.6%; in the assay on MOLT-4 leukemia, 53.1%.
Take `NC(=O)c1ncn2c(=O)n(CCF)nnc12`: the growth is 80.4% in the assay with HCT-15 colon; 57.4% with HT29 colon; 50.6% in the assay on SNB-75 CNS; 96.1% in the assay on SNB-19 CNS; 93.7% with U251 CNS; 71.6% with PC-3 prostate. Also, the growth in the assay on SK-MEL-5 melanoma was 92.5%; in the assay with UACC-62 melanoma it was 49.6%; in the assay on LOX IMVI melanoma it was 26.1%; in the assay with SK-MEL-28 melanoma, 87%; in the assay with SK-MEL-2 melanoma, -6.14% (active); in the assay on EKVX NSCLC, 92.5%. For the same compound, the growth is 85.5% in the assay with SN12C renal; 41% in the assay on UO-31 renal; 44.3% in the assay on TK-10 renal; 62.2% with ACHN renal; 34% in the assay on CAKI-1 renal; 101% in the assay with A498 renal. The growth is 28.5% with CCRF-CEM leukemia and 29.9% in the assay with MOLT-4 leukemia.
As to `O=C(/C=C/c1ccccc1)c1cccc(O)c1`, the growth was 89.3% in the assay with HCT-15 colon; 110% with HT29 colon; 81.8% in the assay with SNB-75 CNS; 96.1% in the assay on SNB-19 CNS; 91.2% with U251 CNS; 94.2% with PC-3 prostate. For the same compound, the growth in the assay with SK-MEL-5 melanoma was 96.9%; with UACC-62 melanoma, 81.1%; in the assay on LOX IMVI melanoma it was 66.1%; with SK-MEL-28 melanoma, 104%; with SK-MEL-2 melanoma, 108%; in the assay with EKVX NSCLC it was 98.6%. In addition, the growth in the assay on SN12C renal is 98.8%; in the assay on UO-31 renal it was 76.2%; in the assay with TK-10 renal it was 108%; in the assay with ACHN renal it was 106%; in the assay on CAKI-1 renal, 91.5%; in the assay with A498 renal it was 105%. Also, the results for the growth with CCRF-CEM leukemia and with MOLT-4 leukemia were 77.8% and 85.2%, respectively.
In the case of `CCN(CC)CCOc1ccc(C(=C(C)c2ccc(OC)cc2)c2ccc(OCCN(CC)CC)cc2)cc1`, the growth in the assay with HCT-15 colon is -27.1% (active); with HT29 colon it was -28.1% (active); in the assay on SNB-75 CNS it was 30.5%; in the assay on SNB-19 CNS it was 11.9%; in the assay on U251 CNS, -44.5% (active); in the assay on PC-3 prostate it was 17%. The growth in the assay on SK-MEL-5 melanoma was -94.1% (active); in the assay on UACC-62 melanoma, -81.6% (active); with LOX IMVI melanoma, -77.9% (active); in the assay on SK-MEL-28 melanoma it was -83.7% (active); with SK-MEL-2 melanoma it was -36.7% (active); in the assay on EKVX NSCLC it was 39.1%. Moreover, the growth with SN12C renal is 34.6%; in the assay on UO-31 renal it was -75.1% (active); in the assay with TK-10 renal it was 18.8%; in the assay on ACHN renal, -34.1% (active); in the assay with CAKI-1 renal, -18.2% (active); with A498 renal, -29% (active). For the same compound, the growth in the assay with CCRF-CEM leukemia is -10.8% (active); with MOLT-4 leukemia it was 1.17% (active).
For the compound `Fc1ccc2nc(-c3cnn4cccnc34)sc2c1`, the growth is 76.9% with HCT-15 colon; 97.9% in the assay on HT29 colon; 68.5% in the assay on SNB-75 CNS; 82.1% with SNB-19 CNS; 75.8% in the assay on U251 CNS; 84.3% with PC-3 prostate. The growth in the assay on SK-MEL-5 melanoma was 90%; in the assay with UACC-62 melanoma, 75.4%; in the assay on LOX IMVI melanoma, 92.9%; in the assay on SK-MEL-28 melanoma, 117%; in the assay with SK-MEL-2 melanoma it was 119%; in the assay with EKVX NSCLC, 61.8%. In addition, the growth in the assay with SN12C renal is 90.2%; in the assay with UO-31 renal it was 46.8%; in the assay with TK-10 renal, 123%; in the assay with ACHN renal, 78.9%; with CAKI-1 renal, 68.9%; in the assay with A498 renal, 89.7%. Besides, the growth is 102% with CCRF-CEM leukemia and 80.3% in the assay on MOLT-4 leukemia.
For the compound `Cc1ccccc1NC(=O)Nc1nc2ccc([N+](=O)[O-])cc2s1`, the growth was 12.1% with HCT-15 colon; 5.11% (active) in the assay on HT29 colon; 6.72% (active) with SNB-75 CNS; 14.1% with SNB-19 CNS; 3.34% (active) in the assay on U251 CNS; 2.79% (active) with PC-3 prostate. The growth in the assay on SK-MEL-5 melanoma is -47.2% (active); in the assay with UACC-62 melanoma, 11.6%; in the assay on LOX IMVI melanoma, 12.1%; in the assay with SK-MEL-28 melanoma it was 16.6%; in the assay with SK-MEL-2 melanoma, -9.75% (active); in the assay with EKVX NSCLC, 10.3%. For the same compound, the growth with SN12C renal is 6.76% (active); in the assay with UO-31 renal it was 9.02% (active); in the assay on TK-10 renal it was 12.2%; in the assay on ACHN renal it was 3.8% (active); in the assay with CAKI-1 renal, -19.4% (active); in the assay with A498 renal, -24.7% (active). For the same compound, the results for the growth in the assay with CCRF-CEM leukemia and in the assay on MOLT-4 leukemia were 16.2% and 12.5%, respectively.
With `O=C(Nc1cccc(Cl)c1)Nc1nc2cc([N+](=O)[O-])ccc2o1`, the growth is 29.4% in the assay with HCT-15 colon; 71.6% in the assay on HT29 colon; 72.9% in the assay on SNB-75 CNS; 31.3% with SNB-19 CNS; 23.3% in the assay with U251 CNS; 29.8% in the assay with PC-3 prostate. In addition, the growth with SK-MEL-5 melanoma is 15.7%; in the assay with UACC-62 melanoma, 29.1%; with LOX IMVI melanoma it was 40.4%; with SK-MEL-28 melanoma, 36.2%; with SK-MEL-2 melanoma it was 45.5%; in the assay with EKVX NSCLC, 27.8%. The growth is 35.3% in the assay with SN12C renal; 59.3% in the assay on UO-31 renal; 94.9% in the assay with TK-10 renal; 47.8% with ACHN renal; 62% with CAKI-1 renal; 28.3% with A498 renal. The growth in the assay on CCRF-CEM leukemia was 25%; with MOLT-4 leukemia it was 33.8%.
